Results as given in PubChem BioAssay (EPA / NIEHS).
Activity calls are given as the source filed them. The calls were made as follows: active = hit-call score of the fitted dose curve at least 0.9, where 1 is the maximum; inactive = score below 0.9.

What was measured:
Conditions in all cases: mRNA level, 48 h; actives raise or lower the signal
[1] = read-out: cysteine-aspartic acid protease (CASP8), CASP8 (gene 841); test: LTEA_HepaRG_CASP8: Life Technologies and Expression Analysis (LTEA) Assay for cysteine-aspartic acid protease (CASP8) using HepaRG (AID 2283480)
Outline: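 Differentiated human HepaRG cells, plated 48 h then switched to serum-free induction medium, were exposed in duplicate for 48 h to 8 half-log concentrations up to 100 uM in 0.5% DMSO. CASP8 mRNA was quantified by qRT-PCR, normalized to ACTB/GAPDH/POLR2A.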

[2] = read-out: Cytochrome P450 (CYP2B6), CYP2B6 (gene 1555); test: LTEA_HepaRG_CYP2B6: Life Technologies and Expression Analysis (LTEA) Assay for Cytochrome P450 (CYP2B6) using HepaRG (AID 2283481)
Outline: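 HepaRG cells plated 48 h, switched to serum-free induction medium, then dosed 48 h (8 points, half-log from 100 uM, 0.5% DMSO). RNA isolated; CYP2B6 expression measured by qRT-PCR; gain or loss fitted relative to DMSO.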

[3] = read-out: Cytochrome P450 2C19 (Homo sapiens) (UniProt P33261); test: LTEA_HepaRG_CYP2C19: Life Technologies and Expression Analysis (LTEA) Assay for CYP2C19 using HepaRG (AID 2283482)
Outline: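 Transcript levels of CYP2C19 were quantified by qRT-PCR after HepaRG cells were treated for 48 hours with test chemicals up to 100 uM (eight half-log concentrations, 0.5% DMSO vehicle). Gain or loss of signal was fitted relative to DMSO.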

[4] = read-out: CYP2C8 (gene 1558); test: LTEA_HepaRG_CYP2C8: Life Technologies and Expression Analysis (LTEA) Assay for CYP2C8 using HepaRG (AID 2283483)
Outline: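 Differentiated human HepaRG cells were exposed for 48 h in serum-free induction medium to eight half-log concentrations up to 100 uM in 0.5% DMSO, in duplicate. CYP2C8 mRNA was measured by TaqMan qRT-PCR, normalized to ACTB, GAPDH and POLR2A, and fitted bidirectionally against DMSO.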

[5] = read-out: CYP2C9 (gene 1559); test: LTEA_HepaRG_CYP2C9: Life Technologies and Expression Analysis (LTEA) Assay for CYP2C9 using HepaRG (AID 2283484)
Outline: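 Differentiated human HepaRG cells were exposed 48 h in serum-free induction medium to eight half-log concentrations up to 100 uM in 0.5% DMSO. CYP2C9 mRNA was measured by qRT-PCR, normalized to ACTB, GAPDH and POLR2A, and fitted bidirectionally against DMSO.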

[6] = read-out: CYP2E1 (gene 1571); test: LTEA_HepaRG_CYP2E1: Life Technologies and Expression Analysis (LTEA) Assay for CYP2E1 using HepaRG (AID 2283485)
Outline: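 Differentiated HepaRG cells were treated in duplicate for 48 h with chemicals in 0.5% DMSO, from 100 uM downward in half-log dilutions. RNA was then analysed by qRT-PCR for CYP2E1 induction or loss.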

[7] = read-out: CYP4A11 (gene 1579); test: LTEA_HepaRG_CYP4A11: Life Technologies and Expression Analysis (LTEA) Assay for CYP4A11 using HepaRG (AID 2283486)
Outline: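 HepaRG, 48 h chem exposure, 8 conc (100 uM top, half-log), 0.5% DMSO vehicle; qRT-PCR readout, housekeeping-gene normalized; bidirectional curve fit vs DMSO baseline.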

[8] = read-out: Cytochrome P450 3A4 (Homo sapiens) (UniProt P08684); test: LTEA_HepaRG_CYP3A4: Life Technologies and Expression Analysis (LTEA) Assay for CYP3A4 using HepaRG (AID 2283487)
Outline: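 In a human hepatic line (HepaRG), duplicate wells were treated 48 h with up to 100 uM chemical in half-log dilutions. Endpoint: CYP3A4 mRNA induction or loss relative to 0.5% DMSO vehicle, by qRT-PCR.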

[9] = read-out: DNA damage-inducible transcript 3 (DDIT3), DDIT3 (gene 1649); test: LTEA_HepaRG_DDIT3: Life Technologies and Expression Analysis (LTEA) Assay for DNA damage-inducible transcript 3 (DDIT3) using HepaRG (AID 2283488)
Outline: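 Changes in DDIT3 transcript, in either direction relative to 0.5% DMSO vehicle, were quantified by TaqMan qRT-PCR after 48 h chemical exposure of HepaRG cells at 8 concentrations, maximum 100 uM.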

[10] = read-out: Pro-epidermal growth factor (Homo sapiens) (UniProt P01133); test: LTEA_HepaRG_EGF: Life Technologies and Expression Analysis (LTEA) Assay for Epidermal growth factor (EGF) using HepaRG (AID 2283489)
Outline: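 HepaRG, 48 h dosing, 100 uM top, half-log x8, 0.5% DMSO. Readout: TaqMan qRT-PCR (Fluidigm array), housekeeping-normalized. Gain or loss of signal fit vs DMSO.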

Measured: outcome

Chain of Cytochrome P450 2C19 (Homo sapiens) (P33261 whole entry, looked up): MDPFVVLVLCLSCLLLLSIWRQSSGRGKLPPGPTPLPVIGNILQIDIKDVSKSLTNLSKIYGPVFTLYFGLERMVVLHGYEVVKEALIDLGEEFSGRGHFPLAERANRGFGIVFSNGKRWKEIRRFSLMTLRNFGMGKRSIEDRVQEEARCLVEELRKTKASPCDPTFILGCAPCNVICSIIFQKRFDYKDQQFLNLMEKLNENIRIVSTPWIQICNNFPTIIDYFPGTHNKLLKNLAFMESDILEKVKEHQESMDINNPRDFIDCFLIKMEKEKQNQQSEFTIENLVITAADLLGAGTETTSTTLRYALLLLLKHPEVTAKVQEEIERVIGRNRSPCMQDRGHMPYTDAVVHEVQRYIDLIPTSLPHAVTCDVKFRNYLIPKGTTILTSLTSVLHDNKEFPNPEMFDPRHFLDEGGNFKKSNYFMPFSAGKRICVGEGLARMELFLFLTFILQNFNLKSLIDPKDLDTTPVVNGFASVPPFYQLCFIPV
Chain of Cytochrome P450 3A4 (Homo sapiens) (P08684 whole entry, looked up): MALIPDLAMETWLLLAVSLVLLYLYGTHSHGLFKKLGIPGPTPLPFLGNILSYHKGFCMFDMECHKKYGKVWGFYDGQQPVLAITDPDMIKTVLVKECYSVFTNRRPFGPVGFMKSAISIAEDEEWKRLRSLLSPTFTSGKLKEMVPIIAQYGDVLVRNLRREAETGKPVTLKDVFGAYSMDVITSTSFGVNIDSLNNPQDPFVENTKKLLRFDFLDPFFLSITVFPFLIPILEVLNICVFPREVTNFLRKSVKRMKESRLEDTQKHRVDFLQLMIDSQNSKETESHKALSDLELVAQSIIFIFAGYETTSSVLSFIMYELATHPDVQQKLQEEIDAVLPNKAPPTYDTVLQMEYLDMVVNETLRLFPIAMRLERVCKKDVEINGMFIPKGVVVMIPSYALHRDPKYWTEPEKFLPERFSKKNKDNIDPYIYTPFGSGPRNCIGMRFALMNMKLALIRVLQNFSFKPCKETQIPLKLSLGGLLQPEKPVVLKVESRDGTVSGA

O=C(O)c1ccc([N+](=O)[O-])cc1
inactive: all assays above
